# In paper PMC12136788:
# Whole data set: some 5,800 sequences, median “enrichment r” near 0.68, cut for the highest 2% near 11. For the sample, the highest values were picked, then their nearest neighbours and some sequences at random.
# T1: UNK ZnF1-6 (called full-length) (human, UniProt Q9C0B0 30-357)
# T1 sequence: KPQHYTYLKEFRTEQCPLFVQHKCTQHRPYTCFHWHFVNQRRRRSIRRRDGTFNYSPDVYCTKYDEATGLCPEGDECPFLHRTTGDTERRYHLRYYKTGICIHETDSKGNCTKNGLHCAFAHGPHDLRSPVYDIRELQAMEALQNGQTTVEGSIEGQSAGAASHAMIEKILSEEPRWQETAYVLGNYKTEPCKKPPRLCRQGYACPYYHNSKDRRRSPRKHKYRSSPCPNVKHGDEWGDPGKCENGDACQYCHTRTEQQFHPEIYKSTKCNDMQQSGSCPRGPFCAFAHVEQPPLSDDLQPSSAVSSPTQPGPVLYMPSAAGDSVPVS
# B1: chr2:27433287:27433389:+|CDS|ENSG00000115216|unk|FALSE|unique (ssRNA)
# RNA: GGGAGUUCUACAGUCCGACGAUCUUCCAGCAUGUCGGAGGGGGAGUCCCAGACAGUACUUAGCAGUGGCUCAGACCCAAAGGUAGAAUCCUCAUCUUCAGCUCCUGGCCUGACAUCAGUGUCACCUCCUGUGACCUCCACAACCAACAGAGGAUUGAGCAUCA
# B2: chr8:6811200:6812339:-|CDS|ENSG00000275591|control|control|control (ssRNA)
# RNA: GGGAGUUCUACAGUCCGACGAUCAUGUAGAGGCUUCUGCCCCAGUGCAGGCUUCCCUGGAAGAACCCUCAGUAUCUCAGAGCUAGAGGAGCCGCUGGAGCCCAAAAGGGAGCUAAGUCACCAUGCAGCUGUUGGUGUGUGGGUCAACAGAGGAUUGAGCAUCA
# B3: chr19:58083837:58084684:-|three_prime_utr|ENSG00000121413|control|control|control (ssRNA)
# RNA: GGGAGUUCUACAGUCCGACGAUCGCUCGCAUCCGAGGGGAGCCGCCGGAUGUGGAAGAAGACUCGGCUUUCCUGCAGCCAUUUAGUGCCGCCCCAUGCUAGGUUAUUUGACAUUGUGCAGUGUAGAGUUGCCUUAAAGUGCGUCAACAGAGGAUUGAGCAUCA
# B4: chr1:211748167:211748268:-|3pUTR|ENSG00000123684|msi1|FALSE|unique (ssRNA)
# RNA: GGGAGUUCUACAGUCCGACGAUCGUACUGCAUCAGUGAGAUGAGUAGGGUUUUUGUUUGGGAUUGUAAGACUAUUAAGAUCCUAGUAAGUCAGUGGUAGUUUACUGUGAUGUGAGCAUUGUAGAUUCCCCCGUUGUCACUAAUCAACAGAGGAUUGAGCAUCA
# B5: chr17:63354981:63355093:+|CDS|ENSG00000170921|unk|total|mutant (ssRNA)
# RNA: GGGAGUUCUACAGUCCGACGAUCCAGUCAAGGGUCCUAUCUAUAUCUGAAACUUACAUUUGACCUCACCGAGAAAGGCUAUCCCGUGUUAAAGAGCUCCCGCUACAAAGCCGUUCCUGUUUCGCUCUCAGAGGUUUAUUUACUCAACAGAGGAUUGAGCAUCA
# B6: chr11:72288215:72288316:-|3pUTR|ENSG00000162129|unk|FALSE|unique (ssRNA)
# RNA: GGGAGUUCUACAGUCCGACGAUCACCCAGCUAAUUUUUUUUGUAUUUUUAGUAAAGACGGGGUUUCACCAUGUUUGCCAGGCUAGUCUCAAACUCCUGGUCUCAAGUGAUCCACCCACCUUGGCCUCCCAGAGUGCUGAGAUUCAACAGAGGAUUGAGCAUCA
# Biological target: T1, UNK ZnF1-6 (called full-length)
# Assay: nsRBNS (natural sequence RNA bind-n-seq); RBNS binding buffer (assumed for nsRBNS): 25 mM Tris pH 7.5, 150 mM KCl, 3 mM MgCl2, 0.01% Triton X-100, 500 ug/ml BSA, 20 U/ml SUPERase-In, 4 C; UNK is unkempt and MSI1 is Musashi-1; names of the RNAs are library labels; protein concentration not given here; high values mean tight binding
row,Binder,binding signal
1,B1,0.848 enrichment R
2,B2,0.868 enrichment R
3,B3,0.832 enrichment R
4,B4,0.481 enrichment R
5,B5,0.664 enrichment R
6,B6,3.92 enrichment R
